Shown are actives, neighbours in structure and some others; about 2.9% of the full set was active somewhere.
PI5P4Ka inh: inhibitors of human PI5P4K alpha | max response, % | actives 1.2% (n = 330,000) | P48426 | PI5P4Kalpha enzyme, ADP-Glo luminescence, 60 min; stronger effect = lower value; active means max response of -50% or lower; inconclusive means between -30% and -50%; inactive means -30% or higher; further: value at the top dose of about 77 µM; on the % scale 0 is the no-effect control and ±100 the full control effect
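PI5P4Kalpha ADP-Glo assay; 5 microM ATP final; 60 min RT reaction; HEPES pH 7.4/EGTA/CHAPS, 5% DMSO; controls lacking substrate or enzyme; luminescent end-point.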
POLH inh: blocks human DNA polymerase eta activity; recombinant Pol eta, fluorescent DNA replication assay; Potency, µM (doses to about 114 µM), for the others: top-dose activity change, negative = inhibition, hits mostly inhibitors; actives 1.2% (n = 390,000); further: potency means the concentration at half of the fitted maximal effect; on the % scale 0 is the no-effect control and ±100 the full control effect
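Pol eta at 10 nM preincubated with compounds 15 min at room temperature; reaction started with fluorescent substrate (50 nM final) and read kinetically at 0 and 10 min.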
POLI inh: blocks human DNA polymerase iota activity. actives 1% (n = 390,000). Q9UNA4. AID 588590. Pol iota fluorescent replication assay, 10 min. Potency, µM (titrated, usually from 115 µM), for the others: top-dose activity, negative = inhibition, usual class: inhibitors; further: potency means the concentration at half of the fitted maximal effect
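Fluorescent replication assay read twice, at 0 min and 10 min after adding 50 nM (final) substrate. Enzyme (10 nM) and compounds were first incubated 15 min at room temperature; enzyme-free buffer wells were negative controls.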
12-LOX inh: ALOX12 (human) lipoxygenase inhibition; P18054; purified 12hLO, xylenol orange hydroperoxide absorbance; Potency, µM (titrated, usually from 108 µM), for the others: top-dose activity change, negative = inhibition, actives largely listed as inhibitors; actives 1.1% (n = 580,000); further: potency means the concentration at half of the fitted maximal effect; on the % scale 0 is the no-effect control and ±100 the full control effect
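Purified human 12hLO at 150 nM in 25 mM Hepes, 0.01% Triton X-100, pH 7.0, preincubated 15 min at room temperature with compound. Reaction started with 40 uM arachidonic acid, 30 min at room temperature. Hydroperoxide measured by Fe-xylenol orange, 573/405 nm absorbance ratio.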
Pol kappa inh: DNA polymerase kappa (human) inhibition. actives 0.53% (n = 400,000). Potency, µM (highest dose often 107 µM), for inactives: top-dose activity, negative = inhibition, usual class: inhibitors. purified Pol kappa, fluorescent DNA synthesis assay, 10 min; further: potency means the concentration at half of the fitted maximal effect; on the % scale 0 is the no-effect control and ±100 the full control effect
Target sequence (Q9UBT6 whole entry, looked up): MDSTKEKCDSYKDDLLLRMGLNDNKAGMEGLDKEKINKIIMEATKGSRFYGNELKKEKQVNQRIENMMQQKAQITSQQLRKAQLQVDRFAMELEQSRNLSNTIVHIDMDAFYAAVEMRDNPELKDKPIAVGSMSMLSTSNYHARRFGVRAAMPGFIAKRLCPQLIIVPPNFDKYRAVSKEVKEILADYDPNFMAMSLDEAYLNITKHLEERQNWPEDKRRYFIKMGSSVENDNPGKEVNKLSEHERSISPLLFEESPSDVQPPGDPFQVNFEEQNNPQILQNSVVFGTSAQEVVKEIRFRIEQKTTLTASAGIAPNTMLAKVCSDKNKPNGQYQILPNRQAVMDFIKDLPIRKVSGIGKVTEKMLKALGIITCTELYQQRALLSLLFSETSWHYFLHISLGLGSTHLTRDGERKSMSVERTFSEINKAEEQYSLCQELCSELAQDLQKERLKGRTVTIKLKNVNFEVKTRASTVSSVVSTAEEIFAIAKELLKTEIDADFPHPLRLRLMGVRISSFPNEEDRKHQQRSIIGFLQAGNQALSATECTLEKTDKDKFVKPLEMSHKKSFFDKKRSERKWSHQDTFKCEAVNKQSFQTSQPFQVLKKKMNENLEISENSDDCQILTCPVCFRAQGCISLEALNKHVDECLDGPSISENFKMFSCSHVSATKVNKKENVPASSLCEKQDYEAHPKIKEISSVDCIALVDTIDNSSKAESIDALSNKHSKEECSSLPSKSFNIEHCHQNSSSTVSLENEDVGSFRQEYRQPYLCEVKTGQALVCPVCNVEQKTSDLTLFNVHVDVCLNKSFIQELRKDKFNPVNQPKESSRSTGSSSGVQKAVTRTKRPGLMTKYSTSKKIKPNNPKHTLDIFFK
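Readout: fluorescence, taken kinetically at 0 and 10 min. Conditions: 10 nM Pol kappa, 15 min RT compound preincubation, 50 nM substrate final. Controls: enzyme-free buffer wells.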
Pol beta inh: inhibitors of human DNA polymerase beta. Pol beta primer extension/strand displacement, fluorescence kinetic. actives 1.3% (n = 340,000). AID 485314. Potency, µM (series often up to 114 µM), for inactives: at the top dose activity change, negative = inhibition, usual class: inhibitors; further: potency means the concentration at half of the fitted maximal effect; on the % scale 0 is the no-effect control and ±100 the full control effect
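Pol beta (10 nM) and compounds were preincubated 15 min at room temperature, then 50 nM substrate (final) started primer extension/strand displacement. Reads were taken at 0 and 10 min; concentration-response data were fitted to a four-parameter Hill equation.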
Numbers without * were called inactive; i = inactive; ? = inconclusive; . = not tested or not shown; ! = not confirmed by another sample; [ ] = another dose, or the depositor's remark. Unless noted, the call rests on the fitted dose curve; in most records, active means well fitted inhibition curve with a large enough effect; inconclusive means small, poorly fitted or top-dose-only effect, or another doubt; inactive means no such curve, though single readings can be large or run the other way.

SMILES | PI5P4Ka inh | POLH inh | POLI inh | 12-LOX inh | Pol kappa inh | Pol beta inh
O=C(CC12CC3CC(CC(C3)C1)C2)NCC(=O)N1CCC(c2nc3ccccc3o2)CC1 | . | . | . | -3% | . | .
Cc1cc(C)c2c(c1)C(=O)c1ccccc1-2 | . | . | . | 1% | . | .
O=[S+]([O-])(c1ccccc1)N1CCn2c(nnc2-c2ccc(Cl)cc2)C1 | . | . | . | 11%[6.33 µM] | . | .
O=C(NCCO)c1ccc2c(c1)S(=O)(=O)c1ccccc1C2=O | -1 | -1% | -2% | -6% | -10% | 3%
COC(=O)/C=C/C(=O)Nc1ccc(O)c(Cl)c1 | -59* | ? | -19% | ? | -20% | -2%
COc1cc(C2Nc3ccc(C)cc3[C@H]3OCCC[C@@H]23)cc(Cl)c1OC (some centres not stated) | . | . | . | 2% | . | .
COc1ccc(C(=O)N/N=C\c2ccoc2)cc1 | -26 | -14% | ? | 9% | ? | ?
Cn1c(-n2cccc2)c(-c2c(-c3cccc4ccccc34)[nH]c3c2c(=O)[nH]c(=O)n3C)c(=O)[nH]c1=O | . | . | . | 18µM* | . | .
S=C1SCN(Cc2ccccc2)CN1Cc1ccco1 | -75* | ? | . | 35µM* | . | .
c1ccc(-c2nnc3sc(Cc4cccs4)nn23)cc1 | . | 3% | ? | 2% | -15% | 45µM*
CC(=O)Nc1ccc(NC(=O)CSc2nc(C)c(C)o2)cc1 | . | . | . | 34% | . | .
COc1ccc(CCNC(=O)CCCn2nc(C)c3sc4ccccc4c3c2=O)cc1OC | . | -13% | -13% | -3% | -43% | 35µM*
COCCNc1nc(-c2ccc(NC(=O)C(C)(C)C)cc2)cs1 | . | . | . | -72% | . | .
CSc1cccc(NC(=O)/C=C/c2ccco2)c1 | -58* | 79µM* | ? | ? | ? | 32µM*
Cc1nc2ccc(S(=O)(=O)CCC(=O)Nc3ccc(F)cc3C)cc2s1 | . | 6% | -4% | 22µM* | -3% | 84%
CC(=O)Oc1c2occc2cc2ccc(=O)oc12 | 0 | ? | ? | ? | ? | 50µM*
CC1CC2=C(NC(=S)NC2c2ccccc2F)/C(=C/c2ccccc2F)C1 (configuration not stated) | -4 | -2% | -9% | 35µM* | -21% | -10%
CC1(c2ccccc2)N(Cc2ccccc2)C(=O)OC12CCN(Cc1c[nH]c3ccccc13)CC2 (configuration not stated) | . | . | . | 45µM* | . | .
CCOC(=O)c1cc(CC)sc1NC(=O)COC | . | 4% | 4%[58.9 µM] | -5% | -11% | 21%
COc1ccc(CCNC(=O)c2c(O)c3cccc4c3n(c2=O)CC4)cc1 | -81* | -4% | 10% | -1% | -8% | ?
COc1ccccc1NC(=O)COc1ccc(/C=N/NC(=O)c2cccnc2)cc1 | 8 | 2% | 22% | i | -1% | -15%
Oc1c(I)cc(I)c2cccnc12 | -28 | -18% | 16% | 32µM*! | -6% | 24%
CN1CC(=O)N(C2CCNCC2)Cc2c1ncnc2N(C)Cc1ccc(F)cc1 | . | . | . | 8.9µM* | . | .
CC1(C)CC2(CC(c3ccccc3)Oc3cc(O)ccc32)NC(=S)N1 (configuration not stated) | -5 | ? | -3% | 32µM* | -7% | 0%
COc1ccc(NC(=O)C(=O)NCCN2CCN(C(=O)c3cccc(C)c3)CC2)cc1 | . | . | . | 15% | . | .
SMILES | PI5P4Ka inh | POLH inh | POLI inh | 12-LOX inh | Pol kappa inh | Pol beta inh
Cc1ccc(-c2cc(C(=O)N/N=C/c3ccc(Cl)cc3)n[nH]2)o1 | -14 | ? | ? | 10% | -4% | 25µM*
COc1cccc(-c2coc3c(C)c4oc(=O)c(CC(=O)O)c(C)c4cc23)c1 | -5 | -23% | 97% | -23% | -10% | -2%
C/C(=N\OC(=O)c1ccc(OC(C)C)cc1)c1ccc(C(C)C)cc1 | . | . | . | 24% | . | .
O=C(COC(=O)/C=C/c1cccc(F)c1)Nc1ccc(Cl)cn1 | -6 | -10% | 117% | 0% | -13% | -2%
CCCC[n+]1c2ccccc2cc2ccccc21 | ? | -1% | ? | 8.9µM* | -10% | 31%
CC(=O)Nc1ccc(NC(=O)C(C)OC(=O)C2CCC2)cc1 (configuration not stated) | 1 | -10% | 14% | 16% | -17% | .
Cc1ccc(OCC(=O)c2ccc(Cl)s2)c([N+](=O)[O-])n1 | -56* | ? | ? | ? | ? | 25µM*
O=C(CSc1nccn2nc(-c3cccc4ccccc34)cc12)N1CCN(c2ccc(F)cc2)CC1 | . | . | . | 5% | . | .
CC1=NN(c2ccccc2)C(=O)C1N=Nc1ccccc1 (configuration not stated) | 6 | -27% | 57% | 1% | -11% | 32%
COc1cc(/C=C(/C#N)C(=O)c2c(Cl)cccc2Cl)cc(OC)c1 | . | . | . | 28µM* | . | .
COc1ccc(/C=N/Nc2cc(C)nc3ccc(Br)cc23)cc1 | ? | -15% | -29% | ? | -21% | -4%
COc1ccc(NC(=O)[C@H]2C[C@H](CC(C)C)N[C@]23C(=O)Nc2c(C)cc(Cl)cc23)cc1 | . | . | . | 3% | . | .
COc1ccccc1CNC(=O)C(C)Sc1ccsc1[N+](=O)[O-] (configuration not stated) | -8 | 40µM* | ? | ? | -31% | 4%
Cc1ccc(-c2n[nH]c(=S)n2/N=C/C=C/c2ccccc2[N+](=O)[O-])cc1 | -17 | ? | ? | -13% | -12% | 32µM*
COc1ccc(-c2cc(-c3cccc(O)c3)cn3cncc23)cc1 | . | . | . | 16µM* | . | .
CCCCC[C@@H](/C=C/C1C(=O)C=C[C@H]1C/C=C\CCCC(=O)O)OC(C)=O (some centres not stated) | -6 | 45µM* | ? | -39% | -19% | .
C[C@@H]1CN([C@@H](C)CO)S(=O)(=O)c2ccc(C#CC3CCCCC3)cc2O[C@@H]1CN(C)Cc1cccnc1 | 1 | -9% | . | 14µM* | . | .
COc1cccc(C2=CC(=O)CC(c3ccco3)C2)c1 (configuration not stated) | ? | -15% | 22% | 35µM* | -5% | .
COc1ccc(/C=C2/SC(=S)NC2=O)cc1OCc1ccccc1 | -75* | ? | 40% | 5% | -9% | 14%
CC(Cc1cccnc1)Nc1cc(-c2ccccc2F)nc2ccnn12 (configuration not stated) | . | . | . | 47% | . | .
COc1ccccc1-[n+]1c(C)cc(/C=C2\Sc3ccccc3N2C)cc1C | -10 | ? | -12% | -8% | ? | ?
Cn1c(=O)c2[nH]c(NCc3ccc(F)cc3)nc2n(C)c1=O | . | . | . | 8% | . | .
Cn1c(/C(C#N)=C/c2ccccc2Br)nc2ccccc21 | . | . | 79µM* | -13% | ? | 6%
O=C(NC(C1CC1)C1CC1)c1ccc(Cl)cc1 | . | . | . | -1% | . | .
Cc1ccc(/C=C/C(=O)O)cc1S(=O)(=O)N1CCc2ccccc21 | -76* | -8% | 18% | -10% | -10% | 49%
